Marburg entry inh: Marburg virus entry inhibition; Marburg virus pseudotyped entry inhibition, cell reporter; Potency, µM (doses to about 37.8 µM), actives largely listed as inhibitors; 1.8% of 300,000 active; AID 540276; calls by dose curve; tested in HEK293 cells
HCV inhibitor: HCV inhibition. Huh7.5.1 HCVcc-Cre infection, luciferase reporter, 44 h. Potency, µM (series often up to 41.8 µM), hits mostly inhibitors. 3.4% of 340,000 active; active means well fitted inhibition curve with a large enough effect; inconclusive means small, poorly fitted or top-dose-only effect, or another doubt; inactive means no such curve, though single readings can be large or run the other way
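Compounds are dispensed onto cells plated 4 h earlier at 1,000 per well, with HCVcc-Cre virus (about 0.5 moi) added next. Following 44 h of culture, luminescent signal is measured for 15 sec after 15 min with substrate at room temperature.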
Lassa entry inh: Lassa virus entry inhibition. Potency, µM (highest dose often 37.9 µM), hits mostly inhibitors. 1.2% of 300,000 active. Lassa virus pseudotype entry inhibition, cell reporter. AID 540256; calls by dose curve; tested in HEK293 cells; further: nearly all actives have a fitted effect of over 50% in size
FMDV inh: blocks foot and mouth disease virus. AID 1159524. Potency, µM (series often up to 57.9 µM), most hits filed as inhibitors. 1.2% of 410,000 active. FMDV antiviral cell-based qHTS; calls by dose curve; tested in HEK293T cells; further: read-out not given here; nearly all actives have a fitted effect of over 45% in size
VACV mCherry inh: vaccinia inhibition (mCherry reporter); AID 720579; Vaccinia virus mCherry reporter infection, fluorescence; 0.63% of 310,000 active; Potency, µM (doses to about 36.5 µM), most hits filed as inhibitors; calls by dose curve; tested in A549 cells; further: nearly all actives have a fitted effect of over 35% in size
Vaccinia Venus: inhibitors of vaccinia virus (Venus reporter); Vaccinia virus Venus reporter expression, fluorescence; Potency, µM (highest dose often 36.5 µM), most hits filed as inhibitors; 0.46% of 330,000 active; calls by dose curve; tested in A549 cells; further: nearly all actives have a fitted effect of over 30% in size
Hits are given with their value; . = inactive; ? = inconclusive; / = no result given; [ ] = another dose, or the depositor's remark. A selection: hits, their analogues and other compounds. The true share with any hit is near 5.3%.

SMILES | Marburg entry inh | HCV inhibitor | Lassa entry inh | FMDV inh | VACV mCherry inh | Vaccinia Venus
Cc1ncc2c(c1CNC(=O)/C=C/c1cccs1)CCN(C(=O)C1CCCO1)C2 (centres undefined) | / | / | / | . | . | .
COC(=O)[C@H](Cc1ccc(O)cc1)NC(=O)Cn1cnc2c(SC)nc(N)nc21 | / | . | / | . | . | .
O=S1(=O)CC(O)C(O)CS1 (centres undefined) | / | / | / | . | . | .
O=[N+]([O-])c1cnc(Nc2ccc(Cl)cn2)c([N+](=O)[O-])c1 | ? | 11µM | . | . | ? | .
COc1cccc(NC(=O)CSc2nc(O)c(C/C=C/c3ccccc3)c(=O)[nH]2)c1 | . | / | . | . | . | .
COc1ccc(-c2nc(C#N)c(N3CCCCC3)o2)cc1 | . | . | . | . | . | .
COc1ccccc1NC(=O)COc1cc(Br)c(CNCCCN2CCOCC2)cc1OC | / | 11µM | / | . | / | /
COC(=O)c1[nH]c2ccccc2c1NC(=O)CN1CCN(c2cccc(Cl)c2)CC1 | ? | ? | . | 14µM | / | .
Cc1onc(-c2ccccc2)c1C(=O)OCC(=O)c1ccc[nH]1 | / | / | / | ? | . | .
COc1ccc(CNC(=O)CCc2c(C)c3ccc(OC)c(C)c3oc2=O)cc1OC | . | / | . | . | . | .
CC[C@@]1(c2ccccc2)C(=O)N(C(=O)OC)N1C(=O)OC | / | . | / | . | . | .
Cc1cc(C)c2c(CN3CCCCC3)cc(=O)oc2c1 | . | . | ? | . | . | .
Cc1ccc(C(c2nnnn2CCc2ccccc2)N2CCSCC2)cc1 (centres undefined) | 2.24µM | . | ? | . | . | .
Clc1ccccc1CN1CCc2nc(N3CCN(c4ncccn4)CC3)ncc2C1 | / | / | . | 32µM | . | .
COc1ccc(-c2cc(C(=O)N3CCCCCC3)c3ccccc3n2)cc1 | . | ? | . | . | ? | .
O=C(Nc1ccc(Cl)cc1)c1cc(S(=O)(=O)N2CCOCC2)cs1 | ? | 5.6µM | ? | ? | / | /
CCCCOc1ccc(NC(=O)CN2CCN(C(=O)OCC)CC2)cc1 | . | . | 3.5µM | . | . | .
C[C@H](N)Cc1c[nH]c2ccc(OCc3cccs3)cc12 | 21µM | / | / | . | / | /
COc1ccc(N2CCc3c(C)nc4c(OC)cccc4c32)cc1 | ? | ? | ? | . | . | .
COc1ccc(C(=O)OCC(=O)c2ccc(C3CCCCC3)cc2)cc1 | ? | ? | 2.2µM | ? | . | .
C[N+]1(CC(=O)c2ccc(I)cc2)CCCc2ccccc21 (centres undefined) | / | / | / | / | . | .
Cc1cc(C(=O)CSc2nc(N)cc(=O)[nH]2)c(C)n1-c1ccc(OC(F)F)cc1 | ? | ? | ? | 3.5µM | ? | ?
COc1ccc(Cl)cc1NC(=O)NCCN1CCNC1=O | . | . | ? | . | . | .
CCN(Cc1ccccc1)c1ccccc1 | / | . | / | . | . | .
Cc1ccc(C(=O)N2CCN(c3ccc(NC(=O)COc4ccccc4C)cc3)CC2)cc1 | ? | 11µM | ? | 14µM | ? | ?
SMILES | Marburg entry inh | HCV inhibitor | Lassa entry inh | FMDV inh | VACV mCherry inh | Vaccinia Venus
CN(C)N=Nc1ccc(/C=C2\C=Cc3ccccc32)cc1 | / | / | / | / | . | .
CCN1CCN(CCCNC(=O)c2ccc3c(Cl)c4c(nc3c2)CCCC4)CC1 | ? | ? | ? | . | ? | 13µM
O=C(NC1CCCCC1)c1ccc2c(c1)N(Cc1cccc(Cl)c1)C(=O)c1ccccc1S2(=O)=O | / | / | . | . | . | .
CCS(=O)(=O)c1ccc(O)c(Nc2cc(C)nc(SC)n2)c1 | ? | / | . | . | . | .
CN(Cc1ccccc1)C(=O)c1cccc(NC(=O)Cc2cccc(NC(=O)C3CCN(C(=O)C4CCC4)CC3)c2)c1 | / | . | / | . | . | .
COCCCn1c(=O)c2sccc2n(Cc2cccc(C)c2)c1=O | / | . | / | . | / | /
O=C(NN/C(=N/S(=O)(=O)c1ccc(Cl)cc1)c1ccccc1)c1ccc(O)cc1 | 20µM | . | ? | . | . | .
COc1cccc(-n2c(SC)nnc2C2CCN(CCC(C)c3ccc(C)o3)CC2)c1 (centres undefined) | / | / | / | . | . | .
CC(=O)Oc1ccc(C23c4ccccc4C2(OC(C)=O)c2cc(OC(C)=O)ccc23)cc1 (centres undefined) | ? | 11µM | ? | ? | . | .
COc1ccc(CCn2c(=S)[nH]c(=O)c3nccnc32)cc1OC | / | / | / | / | . | .
O=C(N/N=C/c1ccccc1)c1cc(-c2ccc3c(c2)OCO3)n[nH]1 | . | . | . | . | . | .
CCCCNc1c(-c2ccc(Sc3ccc(OC)cc3)cc2)nc2cc(C)ccn12 | / | 10µM | / | ? | ? | ?
